Sampled rows, rich in hits. Any-hit rate of the full collection: about 4.1%.
Mdm2 MdmX PPI – disrupts the human Mdm2-MdmX interaction; SaOS-2 split-luciferase Mdm2/MdmX complementation, luminescence; inhibition, % at 8 µM; 330,000 tested, 3% active;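 active means inhibition of at least 50% at 8 µM in the primary screen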
Jurkat NFkB inh – inhibitors of the PMA/ionomycin-induced NF-kB reporter in Jurkat cells. 330,000 tested, 0.53% active. inhibition, % at 4 µM. AID 435003. PMA/ionomycin-induced NF-kB luciferase reporter, luminescence; in the data active means inhibition above about 50%
aSyn 5UTR inh – 5' untranslated region of α-synuclein, MLPCN primary screen. 300,000 tested, 0.82% active. inhibition, % (tested at 7.5 µM). alpha-synuclein 5'UTR reporter, inhibitor activity; in the data active means inhibition above about 60%; inconclusive means no clear call, values can overlap the other calls;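 further: H4 neuroglioblastoma cells stably carrying SNCA 5'UTR luciferase fusion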
KLF5 inh – kruppel-like factor 5 inhibition | DLD-1 KLF5 promoter-luciferase reporter, luminescence | 290,000 tested, 0.23% active | inhibition, % at 5 µM;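 active means inhibition above a per-plate limit of that plate's mean compound inhibition plus 3 SD, cut at about 60% in these data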;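 further: higher means less KLF5 promoter-driven luciferase light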
Gli-Sufu antag – blocks Gli-Sufu signaling in a luciferase reporter; Sufu-KO-LIGHT fibroblasts, Gli luciferase reporter luminescence; inhibition, % at 5 µM; 340,000 tested, 0.74% active;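 active means inhibition above about 55%, limit read from the data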
697 NFkB inh – lowers PMA/ionomycin-induced NF-kB signal in 697 B cells; 330,000 tested, 0.33% active; inhibition, % at 4 µM; 697 B-cell NF-kB luciferase reporter, 16 h; in the data active means inhibition above about 35%
Mdm2-MdmX conf – confirmation of human Mdm2/MdmX interaction inhibitors | shares compounds with Mdm2 MdmX PPI | Mdm2-MdmX binding, luminescent assay | inhibition, % at 8 µM | 10,000 tested, 55% active; in the data active means inhibition above about 40%
Full FLuc ctr – counter-screen for Mdm2/MdmX inhibitors: full-length luciferase | SaOS-2 full-length luciferase counterscreen, luminescence | 6,200 tested, 77% active | inhibition, % at 8 µM | shares compounds with Mdm2 MdmX PPI;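 active means mean inhibition at 8 µM reaching about 37%, which flags the compound as non-specific, limit read from the data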;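 further: p53-null SaOS-2 cells with luciferase driven by a doxycycline-inducible promoter; compound on cells about two nights before reading with doxycycline added after day one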
A number is an active result; ! = not confirmed by another sample.

Results for Cc1csc2nc(O)c(C(=O)NCCCc3ccccc3)c(=O)n12 ?
Mdm2 MdmX PPI: 61.0; Jurkat NFkB inh: inactive; aSyn 5UTR inh: inactive; Gli-Sufu antag: inactive; 697 NFkB inh: inactive; Mdm2-MdmX conf: 70.0; Full FLuc ctr: inactive

Results for O=C(N/N=C1/CC2CCC1C2)c1cc2ccccc2cc1O (stereo not given) ?
Mdm2 MdmX PPI: 52; Jurkat NFkB inh: inactive; aSyn 5UTR inh: inactive; KLF5 inh: inactive; Gli-Sufu antag: inactive; 697 NFkB inh: inactive; Mdm2-MdmX conf: 41; Full FLuc ctr: 83

What do the screens show for `COc1cc(SC)ccc1C(=O)Nc1ncc(C)s1`?
Mdm2 MdmX PPI: 71; Jurkat NFkB inh: inactive; aSyn 5UTR inh: 98; KLF5 inh: inactive; Gli-Sufu antag: inactive; 697 NFkB inh: inactive; Mdm2-MdmX conf: 56; Full FLuc ctr: 71

Results for Cc1nc([N+](=O)[O-])c(Sc2nc3ccccc3n2C)n1Cc1ccccc1 ?
Mdm2 MdmX PPI: 51; Jurkat NFkB inh: inactive; aSyn 5UTR inh: inactive; KLF5 inh: inactive; Gli-Sufu antag: inactive; 697 NFkB inh: inactive; Mdm2-MdmX conf: inactive

What do the screens show for `O=C(CCN1C(=O)/C(=C/c2ccccc2)SC1=S)N1CCCCCC1`?
Mdm2 MdmX PPI: 95; Jurkat NFkB inh: inactive; aSyn 5UTR inh: inactive; KLF5 inh: inactive; Gli-Sufu antag: inactive; 697 NFkB inh: inactive; Mdm2-MdmX conf: 77; Full FLuc ctr: 52

What do the screens show for `Cn1cc(CN2CCCC(C(=O)Nc3cccc(-c4cc5ccccc5[nH]4)c3)C2)cn1` (stereo not given)?
Mdm2 MdmX PPI: 60; Jurkat NFkB inh: inactive; aSyn 5UTR inh: inactive; KLF5 inh: inactive; Gli-Sufu antag: inactive; 697 NFkB inh: inactive; Mdm2-MdmX conf: inactive

What do the screens show for `CCOC(=O)c1c(CSC(=N)N)n(-c2ccc(C)cc2)c2cc(Br)c(OC(C)=O)cc12`?
Mdm2 MdmX PPI: 92; Jurkat NFkB inh: inactive; aSyn 5UTR inh: inactive; KLF5 inh: inactive; Gli-Sufu antag: inactive; 697 NFkB inh: inactive; Mdm2-MdmX conf: inactive

Results for COc1ccc(CCn2c(=N)c(C(=O)NC3CCCCC3)cc3c(=O)n4ccccc4nc32)cc1 ?
Mdm2 MdmX PPI: 93; Jurkat NFkB inh: inactive; aSyn 5UTR inh: inactive; KLF5 inh: inactive; Gli-Sufu antag: inactive; 697 NFkB inh: inactive; Mdm2-MdmX conf: inactive; Full FLuc ctr: 82

What do the screens show for `COc1ccc(-n2nc(C(=O)NCC(=O)NCc3ccccc3OC)c3ccccc3c2=O)c(OC)c1`?
Mdm2 MdmX PPI: inactive; Jurkat NFkB inh: inactive; aSyn 5UTR inh: inactive; KLF5 inh: inactive; Gli-Sufu antag: inactive; 697 NFkB inh: inactive

What do the screens show for `Cc1ccccc1NC(=O)c1ccc2c(O)c(S(=O)(=O)c3ccccc3)c(=O)[nH]c2c1`?
Mdm2 MdmX PPI: inactive; Jurkat NFkB inh: inactive; aSyn 5UTR inh: inactive; KLF5 inh: inactive; Gli-Sufu antag: inactive; 697 NFkB inh: inactive

Results for Cc1cc(C)c2nc(N3CCC(C(=O)NCCCN4CC(C)CC(C)C4)CC3)sc2c1 (stereo not given) ?
Mdm2 MdmX PPI: 97; Jurkat NFkB inh: inactive; aSyn 5UTR inh: inactive; KLF5 inh: inactive; Gli-Sufu antag: inactive; 697 NFkB inh: inactive; Mdm2-MdmX conf: 76; Full FLuc ctr: inactive

Results for CCc1ccc(C(C(=O)NC2CCCC2)N(C(=O)/C=C/C(=O)Nc2cc(C)on2)c2ccccc2C)cc1 (stereo not given) ?
Mdm2 MdmX PPI: 77.2; Jurkat NFkB inh: inactive; aSyn 5UTR inh: inactive; KLF5 inh: inactive; Gli-Sufu antag: inactive; 697 NFkB inh: inactive; Mdm2-MdmX conf: 75.4; Full FLuc ctr: 59.3

What do the screens show for `O=C(CCN1C(=O)/C(=C\C=C\c2ccccc2)SC1=S)Nc1cccc(C(=O)O)c1`?
Mdm2 MdmX PPI: inactive; Jurkat NFkB inh: inactive; aSyn 5UTR inh: inactive; KLF5 inh: inactive; Gli-Sufu antag: inactive; 697 NFkB inh: inactive

Results for CCOc1ccc(N(C(C)C(=O)N2CCOCC2)S(C)(=O)=O)cc1 (stereo not given) ?
Mdm2 MdmX PPI: inactive; Jurkat NFkB inh: inactive; aSyn 5UTR inh: inactive; KLF5 inh: inactive; Gli-Sufu antag: inactive; 697 NFkB inh: inactive

How did Cc1cc(C)n(C(=O)/C(C#N)=N/Nc2cc(Cl)cc(Cl)c2)n1 do in these assays?
Mdm2 MdmX PPI: 89.4; Jurkat NFkB inh: inactive; aSyn 5UTR inh: inactive; KLF5 inh: inactive; Gli-Sufu antag: inactive; 697 NFkB inh: inactive; Mdm2-MdmX conf: 87.7; Full FLuc ctr: 50.7

How did CC(=O)c1ccc(N2CCN(S(=O)(=O)c3ccc4ccccc4c3)CC2)cc1 do in these assays?
Mdm2 MdmX PPI: inactive; Jurkat NFkB inh: inactive; Gli-Sufu antag: inactive; 697 NFkB inh: inactive

What do the screens show for `CC(=O)Nc1cc2c(cc1NC(=O)Cn1nc(-c3ccc(F)cc3)ccc1=O)OCCO2`?
Mdm2 MdmX PPI: inactive; Jurkat NFkB inh: inactive; aSyn 5UTR inh: inactive; KLF5 inh: inactive; Gli-Sufu antag: inactive; 697 NFkB inh: inactive

Results for Oc1ccc(COCc2ccccc2)c2cccnc12 ?
Mdm2 MdmX PPI: 79.7; Jurkat NFkB inh: inactive; aSyn 5UTR inh: inconclusive; KLF5 inh: inactive; Gli-Sufu antag: inactive; 697 NFkB inh: inactive; Mdm2-MdmX conf: 53.6; Full FLuc ctr: inactive

Results for CC[C@H](C)C(=O)O[C@H]1C[C@@H](C)C=C2C=C[C@H](C)[C@H](CC[C@@H]3C[C@@H](O)CC(=O)O3)[C@H]21 ?
Mdm2 MdmX PPI: 52.7!; Jurkat NFkB inh: inactive; aSyn 5UTR inh: inactive; KLF5 inh: inactive; Gli-Sufu antag: inactive; 697 NFkB inh: inactive; Mdm2-MdmX conf: inactive

Results for CN(C)C/C=C/C(=O)Nc1cccc(-c2c[nH]c3ncnc(Oc4ccc(NC(=O)CC(=O)Nc5ccc(F)cc5)cc4F)c23)c1 ?
Mdm2 MdmX PPI: 68.0; Jurkat NFkB inh: inactive; Gli-Sufu antag: inactive; 697 NFkB inh: inactive; Mdm2-MdmX conf: inactive

Results for Cc1nc(-c2cc(-c3ccc(Cl)cc3)no2)cs1 ?
Mdm2 MdmX PPI: inactive; Jurkat NFkB inh: inactive; aSyn 5UTR inh: inactive; KLF5 inh: inactive; Gli-Sufu antag: inactive; 697 NFkB inh: inactive

What do the screens show for `C/C(=C\c1ccccc1)C(=O)c1c(C)cc(C)[nH]c1=O`?
Mdm2 MdmX PPI: 58; Jurkat NFkB inh: inactive; aSyn 5UTR inh: inactive; KLF5 inh: inactive; Gli-Sufu antag: inactive; 697 NFkB inh: inactive; Mdm2-MdmX conf: inactive

What do the screens show for `C[C@@H](CO)NC(=O)c1ccc2c3n(nc2c1)-c1ccccc1CO3`?
Mdm2 MdmX PPI: inactive; Jurkat NFkB inh: inactive; aSyn 5UTR inh: inactive; Gli-Sufu antag: inactive; 697 NFkB inh: inactive

How did COc1ccc(Cl)cc1NC(=O)COc1ccc(S(=O)(=O)N2CCOCC2)cc1C do in these assays?
Mdm2 MdmX PPI: 68; Jurkat NFkB inh: inactive; aSyn 5UTR inh: inactive; KLF5 inh: inactive; Gli-Sufu antag: inactive; 697 NFkB inh: inactive; Mdm2-MdmX conf: inactive

Results for O=C(O)c1ccccc1N/C=C\[N+](=O)[O-] ?
Mdm2 MdmX PPI: inactive; Jurkat NFkB inh: inactive; aSyn 5UTR inh: inactive; KLF5 inh: inactive; Gli-Sufu antag: inactive; 697 NFkB inh: inactive

Screening results as filed in PubChem BioAssay.
